Data reported in PubChem BioAssay (NCI).
Compounds without any hit were thinned out: in the full panel of roughly 83,000, 20% have a hit.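 In brief: 96-well plates, 48 h treatment, single concentration, percent growth endpoint.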 Unmarked numbers belong to inactive results. Active and inactive are the calls of the source. The calls were made as follows: active = growth percent below 10; inactive = the rest.

Experiments:
Assay in all cases: NCI-60 one-dose screen, 48 h (100 = growth as untreated, 0 = no growth, -100 = all killed)
SK-MEL-2 melanoma = conditions: 10 µM unless noted
EKVX NSCLC = conditions: 10 µM unless noted
SN12C renal = conditions: 10 µM unless noted
UO-31 renal = conditions: 10 µM unless noted
TK-10 renal = conditions: 10 µM unless noted
ACHN renal = conditions: 10 µM unless noted
CAKI-1 renal = conditions: 10 µM unless noted
A498 renal = conditions: 10 µM unless noted
CCRF-CEM leukemia = conditions: 10 µM unless noted
MOLT-4 leukemia = conditions: 10 µM unless noted
SR leukemia = conditions: 10 µM unless noted
RPMI-8226 leukemia = conditions: 10 µM unless noted
OVCAR-8 ovarian = conditions: 10 µM unless noted
OVCAR-5 ovarian = conditions: 10 µM unless noted
OVCAR-4 ovarian = conditions: 10 µM
IGROV1 ovarian = conditions: 10 µM unless noted
OVCAR-3 ovarian = conditions: 10 µM unless noted
HS 578T breast = conditions: 10 µM unless noted
NCI/ADR-RES ovarian = conditions: 10 µM unless noted
SK-OV-3 ovarian = conditions: 10 µM unless noted

Row | Structure (SMILES) | growth (SK-MEL-2 melanoma) | growth (EKVX NSCLC) | growth (SN12C renal) | growth (UO-31 renal) | growth (TK-10 renal) | growth (ACHN renal) | growth (CAKI-1 renal) | growth (A498 renal) | growth (CCRF-CEM leukemia) | growth (MOLT-4 leukemia) | growth (SR leukemia) | growth (RPMI-8226 leukemia) | growth (OVCAR-8 ovarian) | growth (OVCAR-5 ovarian) | growth (OVCAR-4 ovarian) | growth (IGROV1 ovarian) | growth (OVCAR-3 ovarian) | growth (HS 578T breast) | growth (NCI/ADR-RES ovarian) | growth (SK-OV-3 ovarian)
1 | CCOC(=O)c1nn(C2CCCCO2)c2ccc(NC(=O)CN3CCCC3)cc12 (stereo unspecified) | 107% | 95.8% | 98.9% | 84.4% | 103% | 101% | 91.5% | 78.9% | 108% | 99.3% | 103% | 105% | 101% | 99.1% | 99.4% | 102% | 109% | 95.4% | 103% | 
2 | CCCN1CC(c2ccc(OC)c(OC)c2)=C(c2cn(C(=O)OCC)c3ccccc23)C1=O | 53.3% | 55.6% | 53% | 39.4% | 89.6% | 37% | 25.8% | -11.4% (active) | 78.8% | 38.7% | 25.3% | 63.8% | 71.5% | 83.1% | 62.3% | 40.2% | 2% (active) | 48.1% | 29.5% | 
3 | c1cc2ccc3cc2cc1CNCCN1CCNCc2ccc4ccc(cc4c2)CNCCN(CCNC3)CCNCc2ccc3ccc(cc3c2)CNCC1 | -9.83% (active) | 48.7% | 1.52% (active) | 82.4% | 75.2% | 91.2% | 93.8% | 100% | 51% | 8.03% (active) | 10.1% | 7.69% (active) | 69.3% | 0.497% (active) | -7.14% (active) | 21.9% | -1.21% (active) | 48.4% | 99% | 
4 | COC(=O)[C@]1(C)CC[C@]2(C)CC[C@]3(C)C(=CC(=O)[C@@H]4[C@@]5(C)CCC(=O)NC(C)(C)[C@@H]5CC[C@]43C)[C@@H]2C1 | -83.2% [100 µM] (active) | -45.1% [100 µM] (active) | -81.1% [100 µM] (active) | -93.3% [100 µM] (active) | -26.3% [100 µM] (active) | -39.8% [100 µM] (active) | -20% [100 µM] (active) | -91.4% [100 µM] (active) | -25.4% [100 µM] (active) | -20.7% [100 µM] (active) | 32.7% [100 µM] | -44.5% [100 µM] (active) | -39.8% [100 µM] (active) | -60.8% [100 µM] (active) |  | -55.5% [100 µM] (active) | -70.4% [100 µM] (active) | -30.4% [100 µM] (active) | -71.9% [100 µM] (active) | -16.8% [100 µM] (active)
5 | CC(C)=CCC[C@](C)(O)[C@H]1CC[C@]2(C)[C@@H]1CC[C@@H]1[C@@]3(C)CC[C@H](OC(=O)CCC(=O)O)C(C)(C)[C@@H]3CC[C@]12C | -13.1% [100 µM] (active) | 45.3% [100 µM] | 15% [100 µM] | 19.5% [100 µM] | 49.6% [100 µM] | 21.4% [100 µM] | 21.4% [100 µM] | 40.1% [100 µM] | 3.55% [100 µM] (active) | 5.86% [100 µM] (active) | 29% [100 µM] | 9.12% [100 µM] (active) | 24.7% [100 µM] | 41.7% [100 µM] |  | 15.3% [100 µM] | -32.1% [100 µM] (active) | 41.2% [100 µM] | 29.9% [100 µM] | 42.4% [100 µM]
6 | O=C1Nc2ccccc2/C1=C/C(=O)c1ccc(N2CCCCC2)cc1 | 113% | 106% | 73.5% | 47.4% | 85.8% | 27.6% | 63.8% | 95.8% | 5.19% (active) | -6.75% (active) | 16.9% | 26.9% | 54.9% | 104% |  | 50% | 10.4% | 93.4% | 90.3% | 100%
7 | NC(=O)CC1C=CCC1 (stereo unspecified) | 105% | 105% | 99.4% | 91.5% | 89.2% | 100% | 99.2% | 97.1% | 82.4% | 95.6% | 106% | 96.5% | 84.7% | 96.7% |  | 107% | 111% | 110% | 109% | 105%
8 | NS(=O)(=O)c1ccc(CCN2C(=O)/C(=C\c3ccccc3)C=C2c2ccc(Cl)cc2)cc1 | 102% | 88.5% | 90.6% | 65.8% | 113% | 97% | 65.1% | 65.6% | 101% | 94.8% | 103% | 98.3% | 98.2% | 99.4% | 95.4% | 91.9% |  | 93.9% | 107% | 
9 | C#C[C@]1(O)CC[C@H]2[C@@H]3CC=C4c5nc(Nc6ncccn6)sc5CC[C@]4(C)[C@H]3CC[C@@]21C | 18% | 43.6% | 82.8% | 83.4% | 77.3% | 60.7% | 58.6% | 34.4% | 48.6% | 2.75% (active) | 17.8% | -12.3% (active) | 77% | 86% | 67.9% | 70.8% |  | 1.8% (active) | 75.4% | 
10 | Cc1ccc(NC(=S)/N=c2/n(-c3ccccc3)nc3n2CCN3C2=NCCN2)cc1 | 109% | 113% | 100% | 92.4% | 97.5% | 106% | 86% | 81.2% | 102% | 98.8% | 112% | 104% | 105% | 98.2% |  | 120% | 129% | 111% | 112% | 114%
11 | O=[N+]([O-])c1ccc(O)c(-c2nc3ccccc3s2)c1 | 99% | 83.6% | 64.9% | 43.5% | 82.4% | 85.6% | 73% | 42.6% | 77.3% | 65.3% | 84.5% | 51.1% | 92% | 112% |  | 70% | 47.9% | 67.3% | 82.8% | 81.2%
12 | C=C(C)[C@@H]1CC[C@]2(C)[C@H](CC[C@@H]3[C@@H]([C@@](C)(O)CCC=C(C)C)CC[C@]32C)[C@@]1(C)CCC(=O)N1CCN(C)CC1 | -88.5% [100 µM] (active) | -66.4% [100 µM] (active) | -95.6% [100 µM] (active) | -100% [100 µM] (active) | -79.3% [100 µM] (active) | -100% [100 µM] (active) | -90.7% [100 µM] (active) | -96% [100 µM] (active) | -27.6% [100 µM] (active) | -41.2% [100 µM] (active) | 7.02% [100 µM] (active) | -38.4% [100 µM] (active) | -65.6% [100 µM] (active) | -93.3% [100 µM] (active) |  | -82.5% [100 µM] (active) | -85.9% [100 µM] (active) | -41.5% [100 µM] (active) | -87% [100 µM] (active) | -83.4% [100 µM] (active)
